# Assay results published in ChEMBL document CHEMBL1961873, “Compounds: GSK PKIS; Assays: Nanosyn kinase panel” (2012).
# Experiments:
# [1] = molecular target: Sphingosine kinase 1 (Homo sapiens) (UniProt Q9NYA1); conditions: at 1 µM;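 further: mean SPHK1 inhibition value reported from the GSK PKIS kinase panel screen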
# [2] = molecular target: T1, Sphingosine kinase 2 (Homo sapiens) (UniProt Q9NRA0); conditions: at 0.1 µM
# T1 sequence (whole entry): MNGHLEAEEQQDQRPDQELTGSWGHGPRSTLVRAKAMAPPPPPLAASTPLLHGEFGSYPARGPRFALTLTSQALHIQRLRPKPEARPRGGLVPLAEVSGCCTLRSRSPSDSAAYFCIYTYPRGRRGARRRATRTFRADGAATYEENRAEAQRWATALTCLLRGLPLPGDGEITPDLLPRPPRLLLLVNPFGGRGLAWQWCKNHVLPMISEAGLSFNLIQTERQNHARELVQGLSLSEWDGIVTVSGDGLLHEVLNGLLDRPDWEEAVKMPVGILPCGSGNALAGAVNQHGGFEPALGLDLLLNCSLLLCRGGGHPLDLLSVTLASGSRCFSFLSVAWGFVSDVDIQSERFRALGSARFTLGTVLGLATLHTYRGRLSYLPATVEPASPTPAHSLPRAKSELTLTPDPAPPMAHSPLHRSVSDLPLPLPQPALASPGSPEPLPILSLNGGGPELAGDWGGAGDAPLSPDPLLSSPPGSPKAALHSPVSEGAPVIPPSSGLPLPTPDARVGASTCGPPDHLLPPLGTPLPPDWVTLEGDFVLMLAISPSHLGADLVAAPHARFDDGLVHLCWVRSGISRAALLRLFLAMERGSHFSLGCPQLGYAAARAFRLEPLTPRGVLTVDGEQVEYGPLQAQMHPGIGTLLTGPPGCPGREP
# [3] = molecular target: T1, Sphingosine kinase 2 (Homo sapiens); conditions: at 1 µM
# [4] = molecular target: Casein kinase II subunit alpha (Homo sapiens) (UniProt P68400); conditions: at 0.1 µM
# [5] = molecular target: Casein kinase II subunit alpha (Homo sapiens) (UniProt P68400); conditions: at 1 µM
# [6] = molecular target: T2, Inhibitor of nuclear factor kappa-B kinase subunit alpha (Homo sapiens) (UniProt O15111); conditions: at 0.1 µM
# T2 sequence (whole entry): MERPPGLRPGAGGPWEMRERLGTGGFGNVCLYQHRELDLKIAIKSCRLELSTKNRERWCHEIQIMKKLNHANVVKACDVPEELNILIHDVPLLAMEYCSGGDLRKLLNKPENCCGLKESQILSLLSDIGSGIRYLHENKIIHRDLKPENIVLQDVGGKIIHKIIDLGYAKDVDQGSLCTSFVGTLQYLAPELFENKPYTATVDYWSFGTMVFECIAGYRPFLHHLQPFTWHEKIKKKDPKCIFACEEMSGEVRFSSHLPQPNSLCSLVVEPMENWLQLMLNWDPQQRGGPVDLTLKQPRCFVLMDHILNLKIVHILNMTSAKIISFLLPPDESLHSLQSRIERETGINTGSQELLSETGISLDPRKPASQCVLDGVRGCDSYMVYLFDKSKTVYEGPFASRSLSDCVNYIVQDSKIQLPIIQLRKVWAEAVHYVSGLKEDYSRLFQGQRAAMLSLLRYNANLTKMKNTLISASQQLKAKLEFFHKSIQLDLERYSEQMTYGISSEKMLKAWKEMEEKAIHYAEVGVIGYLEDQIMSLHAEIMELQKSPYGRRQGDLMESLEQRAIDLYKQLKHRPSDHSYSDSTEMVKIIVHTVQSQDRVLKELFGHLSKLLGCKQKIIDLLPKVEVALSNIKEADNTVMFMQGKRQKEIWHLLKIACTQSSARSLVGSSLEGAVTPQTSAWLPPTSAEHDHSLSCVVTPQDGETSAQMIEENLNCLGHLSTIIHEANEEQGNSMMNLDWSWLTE
# [7] = molecular target: T2, Inhibitor of nuclear factor kappa-B kinase subunit alpha (Homo sapiens); conditions: at 1 µM
# [8] = molecular target: T3, Inhibitor of nuclear factor kappa-B kinase subunit beta (Homo sapiens) (UniProt O14920); conditions: at 0.1 µM
# T3 sequence (whole entry): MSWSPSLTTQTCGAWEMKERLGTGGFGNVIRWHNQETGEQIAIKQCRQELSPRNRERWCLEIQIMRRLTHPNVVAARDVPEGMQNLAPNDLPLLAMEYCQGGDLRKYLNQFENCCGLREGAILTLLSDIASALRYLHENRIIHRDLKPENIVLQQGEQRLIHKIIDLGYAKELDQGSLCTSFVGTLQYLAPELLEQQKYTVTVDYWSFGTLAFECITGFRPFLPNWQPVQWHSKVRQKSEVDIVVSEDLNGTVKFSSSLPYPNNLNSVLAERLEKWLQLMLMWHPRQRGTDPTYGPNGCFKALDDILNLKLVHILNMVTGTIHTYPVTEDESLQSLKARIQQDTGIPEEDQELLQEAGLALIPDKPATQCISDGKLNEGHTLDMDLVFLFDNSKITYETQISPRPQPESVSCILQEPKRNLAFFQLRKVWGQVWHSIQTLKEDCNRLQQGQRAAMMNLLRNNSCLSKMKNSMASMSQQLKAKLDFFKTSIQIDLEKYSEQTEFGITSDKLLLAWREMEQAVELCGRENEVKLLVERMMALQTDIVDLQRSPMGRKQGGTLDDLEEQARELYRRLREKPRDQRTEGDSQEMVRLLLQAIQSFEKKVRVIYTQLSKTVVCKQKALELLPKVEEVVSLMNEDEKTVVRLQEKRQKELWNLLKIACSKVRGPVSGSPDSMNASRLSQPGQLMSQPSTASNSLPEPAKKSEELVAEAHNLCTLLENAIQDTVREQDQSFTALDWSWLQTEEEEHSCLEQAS
# [9] = molecular target: T3, Inhibitor of nuclear factor kappa-B kinase subunit beta (Homo sapiens); conditions: at 1 µM
# [10] = molecular target: T4, Inhibitor of nuclear factor kappa-B kinase subunit epsilon (Homo sapiens) (UniProt Q14164); conditions: at 0.1 µM
# T4 sequence (whole entry): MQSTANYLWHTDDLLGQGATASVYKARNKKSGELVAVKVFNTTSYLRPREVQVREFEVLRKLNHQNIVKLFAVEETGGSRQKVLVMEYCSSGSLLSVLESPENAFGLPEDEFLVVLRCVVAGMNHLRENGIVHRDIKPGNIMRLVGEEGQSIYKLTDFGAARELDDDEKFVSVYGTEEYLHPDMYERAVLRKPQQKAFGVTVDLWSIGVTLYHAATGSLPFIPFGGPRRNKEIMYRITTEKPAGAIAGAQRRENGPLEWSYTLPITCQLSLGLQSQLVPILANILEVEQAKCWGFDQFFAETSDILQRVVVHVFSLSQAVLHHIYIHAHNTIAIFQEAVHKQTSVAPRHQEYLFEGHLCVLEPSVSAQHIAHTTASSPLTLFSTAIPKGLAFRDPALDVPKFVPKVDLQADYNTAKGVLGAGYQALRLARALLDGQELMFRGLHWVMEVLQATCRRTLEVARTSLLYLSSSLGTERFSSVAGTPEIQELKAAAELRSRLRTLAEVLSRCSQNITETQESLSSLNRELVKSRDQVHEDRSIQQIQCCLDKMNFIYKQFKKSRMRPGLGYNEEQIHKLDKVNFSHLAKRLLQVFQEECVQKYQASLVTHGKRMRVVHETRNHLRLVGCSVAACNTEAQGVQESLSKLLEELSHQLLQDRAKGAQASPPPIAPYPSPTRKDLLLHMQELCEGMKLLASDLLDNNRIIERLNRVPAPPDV
# [11] = molecular target: T4, Inhibitor of nuclear factor kappa-B kinase subunit epsilon (Homo sapiens); conditions: at 1 µM
# [12] = molecular target: T5, Serine/threonine-protein kinase Nek1 (Homo sapiens) (UniProt Q96PY6); conditions: at 0.1 µM
# T5 sequence (whole entry): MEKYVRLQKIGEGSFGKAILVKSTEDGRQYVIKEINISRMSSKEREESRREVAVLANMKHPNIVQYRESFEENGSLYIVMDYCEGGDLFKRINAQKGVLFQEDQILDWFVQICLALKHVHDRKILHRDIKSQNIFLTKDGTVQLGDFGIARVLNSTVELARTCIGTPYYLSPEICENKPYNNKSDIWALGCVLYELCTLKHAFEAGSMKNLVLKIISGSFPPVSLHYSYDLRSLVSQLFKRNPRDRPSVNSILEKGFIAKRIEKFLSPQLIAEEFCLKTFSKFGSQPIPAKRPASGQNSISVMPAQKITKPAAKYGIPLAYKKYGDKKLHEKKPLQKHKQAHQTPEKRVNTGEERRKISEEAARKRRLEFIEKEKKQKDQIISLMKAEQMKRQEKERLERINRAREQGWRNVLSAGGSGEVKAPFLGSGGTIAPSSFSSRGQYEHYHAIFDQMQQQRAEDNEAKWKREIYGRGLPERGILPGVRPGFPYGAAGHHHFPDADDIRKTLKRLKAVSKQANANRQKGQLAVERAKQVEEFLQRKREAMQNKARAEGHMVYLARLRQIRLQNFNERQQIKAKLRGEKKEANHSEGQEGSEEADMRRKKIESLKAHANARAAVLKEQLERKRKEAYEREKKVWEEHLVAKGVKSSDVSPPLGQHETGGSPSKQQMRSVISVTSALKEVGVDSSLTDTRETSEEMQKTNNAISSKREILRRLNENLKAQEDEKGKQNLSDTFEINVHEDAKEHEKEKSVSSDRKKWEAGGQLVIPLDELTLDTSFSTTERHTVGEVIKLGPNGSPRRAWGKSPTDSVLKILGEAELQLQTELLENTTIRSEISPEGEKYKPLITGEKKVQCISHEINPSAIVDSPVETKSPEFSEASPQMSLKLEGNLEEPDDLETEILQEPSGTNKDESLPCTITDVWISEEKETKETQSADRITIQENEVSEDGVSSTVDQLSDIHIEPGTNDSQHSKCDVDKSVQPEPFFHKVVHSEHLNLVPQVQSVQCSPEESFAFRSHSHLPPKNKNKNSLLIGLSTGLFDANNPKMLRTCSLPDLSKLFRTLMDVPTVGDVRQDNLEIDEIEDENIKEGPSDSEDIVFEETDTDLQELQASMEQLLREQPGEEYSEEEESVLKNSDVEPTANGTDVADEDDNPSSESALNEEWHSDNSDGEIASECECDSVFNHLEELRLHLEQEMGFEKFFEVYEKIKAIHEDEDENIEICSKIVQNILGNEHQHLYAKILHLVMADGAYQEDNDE
# [13] = molecular target: T5, Serine/threonine-protein kinase Nek1 (Homo sapiens); conditions: at 1 µM
# [14] = molecular target: T6, Serine/threonine-protein kinase Nek2 (Homo sapiens) (UniProt P51955); conditions: at 0.1 µM
# T6 sequence (whole entry): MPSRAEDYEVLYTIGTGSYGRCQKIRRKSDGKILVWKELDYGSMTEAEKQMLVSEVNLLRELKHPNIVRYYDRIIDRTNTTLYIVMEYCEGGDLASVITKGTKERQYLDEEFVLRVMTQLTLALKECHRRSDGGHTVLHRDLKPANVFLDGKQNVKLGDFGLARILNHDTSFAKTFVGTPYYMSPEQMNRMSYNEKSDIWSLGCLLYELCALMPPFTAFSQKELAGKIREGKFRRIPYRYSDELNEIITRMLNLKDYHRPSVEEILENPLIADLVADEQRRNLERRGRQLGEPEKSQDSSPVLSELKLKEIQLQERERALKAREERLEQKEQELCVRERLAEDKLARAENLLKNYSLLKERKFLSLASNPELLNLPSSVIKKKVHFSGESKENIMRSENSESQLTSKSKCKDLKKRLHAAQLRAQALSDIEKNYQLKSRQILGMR
# [15] = molecular target: T6, Serine/threonine-protein kinase Nek2 (Homo sapiens); conditions: at 1 µM
# [16] = molecular target: Serine/threonine-protein kinase Nek6 (Homo sapiens) (UniProt Q9HC98); conditions: at 0.1 µM
# [17] = molecular target: Serine/threonine-protein kinase Nek6 (Homo sapiens) (UniProt Q9HC98); conditions: at 1 µM
# [18] = molecular target: Serine/threonine-protein kinase Nek7 (Homo sapiens) (UniProt Q8TDX7); conditions: at 0.1 µM
# [19] = molecular target: Serine/threonine-protein kinase Nek7 (Homo sapiens) (UniProt Q8TDX7); conditions: at 1 µM
# [20] = molecular target: T7, Serine/threonine-protein kinase Nek9 (Homo sapiens) (UniProt Q8TD19); conditions: at 0.1 µM;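 further: reported value is the mean percent inhibition of NEK9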
# T7 sequence (whole entry): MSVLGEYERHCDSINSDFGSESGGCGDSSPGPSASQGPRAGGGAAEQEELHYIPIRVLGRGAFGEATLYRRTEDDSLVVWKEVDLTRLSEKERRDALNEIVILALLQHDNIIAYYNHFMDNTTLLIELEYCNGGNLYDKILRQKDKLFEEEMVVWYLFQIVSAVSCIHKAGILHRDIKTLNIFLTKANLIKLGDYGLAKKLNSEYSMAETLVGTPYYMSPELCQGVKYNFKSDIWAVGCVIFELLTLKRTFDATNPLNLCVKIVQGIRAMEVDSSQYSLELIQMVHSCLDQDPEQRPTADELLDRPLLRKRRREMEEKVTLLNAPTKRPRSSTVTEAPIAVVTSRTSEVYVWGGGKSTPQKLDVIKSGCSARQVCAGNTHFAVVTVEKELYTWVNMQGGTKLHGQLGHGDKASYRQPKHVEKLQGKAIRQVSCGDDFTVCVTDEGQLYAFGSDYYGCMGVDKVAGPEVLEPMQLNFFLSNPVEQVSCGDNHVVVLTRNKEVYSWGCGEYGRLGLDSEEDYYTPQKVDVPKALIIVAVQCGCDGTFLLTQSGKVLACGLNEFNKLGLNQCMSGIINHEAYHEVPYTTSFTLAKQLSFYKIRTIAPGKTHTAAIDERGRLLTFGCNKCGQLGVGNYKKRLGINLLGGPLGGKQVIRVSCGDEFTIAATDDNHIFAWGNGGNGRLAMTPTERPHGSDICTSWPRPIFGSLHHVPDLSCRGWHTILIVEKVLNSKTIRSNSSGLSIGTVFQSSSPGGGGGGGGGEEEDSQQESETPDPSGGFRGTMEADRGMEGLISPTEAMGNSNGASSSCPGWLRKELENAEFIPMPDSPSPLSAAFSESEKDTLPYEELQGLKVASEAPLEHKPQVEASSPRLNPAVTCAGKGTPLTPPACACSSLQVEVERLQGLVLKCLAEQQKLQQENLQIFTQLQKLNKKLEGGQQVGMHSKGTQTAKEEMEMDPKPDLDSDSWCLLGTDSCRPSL
# Sequence of Casein kinase II subunit alpha (Homo sapiens) (P68400 whole entry, looked up): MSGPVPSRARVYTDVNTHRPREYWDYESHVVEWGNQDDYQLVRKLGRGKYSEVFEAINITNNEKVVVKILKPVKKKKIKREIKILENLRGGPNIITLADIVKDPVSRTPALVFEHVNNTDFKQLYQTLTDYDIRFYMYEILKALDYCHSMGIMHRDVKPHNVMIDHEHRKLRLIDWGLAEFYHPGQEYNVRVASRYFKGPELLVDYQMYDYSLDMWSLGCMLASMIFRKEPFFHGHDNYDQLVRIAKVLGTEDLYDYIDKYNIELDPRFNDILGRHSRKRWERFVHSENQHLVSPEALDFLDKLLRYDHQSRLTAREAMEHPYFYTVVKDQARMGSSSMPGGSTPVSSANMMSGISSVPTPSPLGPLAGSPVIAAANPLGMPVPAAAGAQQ
# Sequence of Serine/threonine-protein kinase Nek6 (Homo sapiens) (Q9HC98 whole entry): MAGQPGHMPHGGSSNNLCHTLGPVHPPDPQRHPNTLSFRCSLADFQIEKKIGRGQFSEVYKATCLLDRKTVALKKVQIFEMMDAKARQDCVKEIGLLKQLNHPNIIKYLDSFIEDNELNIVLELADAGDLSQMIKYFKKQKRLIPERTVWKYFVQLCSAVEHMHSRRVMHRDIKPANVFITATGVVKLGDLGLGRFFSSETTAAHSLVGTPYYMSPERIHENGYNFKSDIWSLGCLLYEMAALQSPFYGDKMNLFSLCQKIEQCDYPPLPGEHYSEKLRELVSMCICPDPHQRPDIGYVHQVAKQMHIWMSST
# Sequence of Serine/threonine-protein kinase Nek7 (Homo sapiens) (Q8TDX7 whole entry, looked up): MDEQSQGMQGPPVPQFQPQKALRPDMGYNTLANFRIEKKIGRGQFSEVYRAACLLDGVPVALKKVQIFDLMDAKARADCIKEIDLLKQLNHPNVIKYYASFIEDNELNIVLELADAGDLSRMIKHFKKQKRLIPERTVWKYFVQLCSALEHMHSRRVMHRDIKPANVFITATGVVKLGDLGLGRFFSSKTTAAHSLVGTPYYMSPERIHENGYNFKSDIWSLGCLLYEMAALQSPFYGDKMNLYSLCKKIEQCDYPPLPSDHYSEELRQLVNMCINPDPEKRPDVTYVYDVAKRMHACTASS
# Sequence of Sphingosine kinase 1 (Homo sapiens) (Q9NYA1 whole entry): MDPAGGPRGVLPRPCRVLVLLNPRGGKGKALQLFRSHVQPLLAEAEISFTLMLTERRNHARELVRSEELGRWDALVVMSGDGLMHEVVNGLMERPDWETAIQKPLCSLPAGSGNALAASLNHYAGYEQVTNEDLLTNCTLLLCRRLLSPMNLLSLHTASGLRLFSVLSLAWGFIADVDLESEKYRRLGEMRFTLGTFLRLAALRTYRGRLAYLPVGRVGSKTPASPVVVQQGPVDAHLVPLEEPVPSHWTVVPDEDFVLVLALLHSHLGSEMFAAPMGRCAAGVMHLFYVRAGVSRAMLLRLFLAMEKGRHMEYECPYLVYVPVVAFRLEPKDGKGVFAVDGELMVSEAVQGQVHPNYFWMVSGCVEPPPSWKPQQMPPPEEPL
SMILES,inhibition [1],inhibition [2],inhibition [3],inhibition [4],inhibition [5],inhibition [6],inhibition [7],inhibition [8],inhibition [9],inhibition [10],inhibition [11],inhibition [12],inhibition [13],inhibition [14],inhibition [15],inhibition [16],inhibition [17],inhibition [18],inhibition [19],inhibition [20]
Cc1nnc(-c2ccc(C)c(-c3ccc(C(=O)Nc4cccc(C#N)c4)cc3)c2)o1,0%,0%,1.55%,1.51%,6.5%,7.7%,4%,3.09%,8.71%,3.28%,6.02%,1.56%,4.44%,3.25%,2.64%,1.65%,0.35%,3.44%,3.07%,5.36%
Nc1ncnc2occ(-c3ccc(NC(=O)Nc4cc(C(F)(F)F)cc(C(F)(F)F)c4)cc3)c12,-0.76%,1.12%,-0.25%,0.36%,-5.3%,-5.23%,-3.15%,-0.04%,1.07%,-2.4%,5.33%,1.24%,6.51%,3.72%,15.5%,-0.98%,0.99%,2.34%,0.46%,5.43%
